Measurements taken from PubChem BioAssay AID1159580 (chemical genetic matrix, 2015).
Among all 5,500 compounds or so, about 2,000 (36%) were called active. Not shown: some 18% with an inconclusive outcome. Rule as the data show it: active = normalized growth mostly below about 0.91 (no sharp cut-off); inconclusive = no clear call, values can overlap the other calls; inactive = mostly above about 0.92. The list shows a part of the results.

Test: chemical genetic growth profiling, strain panel (AID 1159580);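 also: tested at 20 µM; growth read once vehicle control cultures reached saturation at 30 °C; 1 = growth at the plate median or of vehicle wells; lower values mean less growth of the strain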
Conditions: growth OD

Measured: normalized growth

c1ccc2c(c1)[nH]c1cnccc12
inactive: S. cerevisiae deletion strains, locus YJR066W, strain TOR1, hits give low values 0.956 | S. cerevisiae deletion strains, locus YKL009W, strain mrt4, hits give low values 1.01 | S. cerevisiae deletion strains, locus YKL068W, hits give low values 0.975 | S. cerevisiae deletion strains, locus YKL085W, strain MDH1 (second series), hits give low values 0.98 | S. cerevisiae deletion strains, locus YKL085W, strain MDH1, hits give low values 0.98 | S. cerevisiae deletion strains, locus YKL160W, strain elf1, hits give low values 1.01 | S. cerevisiae deletion strains, locus YKL190W, strain CNB1, hits give low values 0.993 | S. cerevisiae deletion strains, locus YKR001C, strain vps1, hits give low values 0.962 | S. cerevisiae deletion strains, locus YKR026C, strain gcn3, hits give low values 0.986 | S. cerevisiae deletion strains, locus YKR091W, strain srl3, hits give low values 1 | S. cerevisiae deletion strains, locus YLL001W, strain dnm1, hits give low values 1 | S. cerevisiae deletion strains, locus YLL026W, hits give low values 0.996 | S. cerevisiae deletion strains, locus YLL041C, strain sdh2, hits give low values 1 | S. cerevisiae deletion strains, locus YLR027C, strain aat2, hits give low values 1.01 | S. cerevisiae deletion strains, locus YLR039C, strain RIC1, hits give low values 0.893 | S. cerevisiae deletion strains, locus YLR058C, strain SHM2, hits give low values 1.01 | S. cerevisiae deletion strains, locus YLR102C, strain apc9, hits give low values 0.972 | S. cerevisiae deletion strains, locus YLR113W, strain HOG1, hits give low values 1.03 | S. cerevisiae deletion strains, locus YLR221C, strain rsa3, hits give low values 1 | S. cerevisiae deletion strains, locus YLR258W, strain gsy2, hits give low values 0.998 | S. cerevisiae deletion strains, locus YLR262C, strain YPT6 (second series), hits give low values 0.948 | S. cerevisiae deletion strains, locus YLR262C, strain YPT6, hits give low values 0.947 | S. cerevisiae deletion strains, locus YLR268W, strain sec22, hits give low values 0.952 | S. cerevisiae deletion strains, locus YLR320W, strain mms22, hits give low values 0.994 | S. cerevisiae deletion strains, locus YLR330W, strain CHS5, hits give low values 0.976 | S. cerevisiae deletion strains, locus YLR342W, strain FKS1 (second series), hits give low values 1.02 | S. cerevisiae deletion strains, locus YLR342W, strain FKS1, hits give low values 1 | S. cerevisiae deletion strains, locus YLR357W, strain rsc2, hits give low values 0.99 | S. cerevisiae deletion strains, locus YLR370C, strain arc18, hits give low values 1 | S. cerevisiae deletion strains, locus YLR371W, strain rom2, hits give low values 0.983 | S. cerevisiae deletion strains, locus YLR384C, strain iki3, hits give low values 0.992 | S. cerevisiae deletion strains, locus YLR418C, strain cdc73, hits give low values 1.02 | S. cerevisiae deletion strains, locus YML016C, strain PPZ1, hits give low values 0.991 | S. cerevisiae deletion strains, locus YML032C, strain rad52, hits give low values 1.02 | S. cerevisiae deletion strains, locus YML120C, strain ndi1, hits give low values 1 | S. cerevisiae deletion strains, locus YML124C, strain tub3, hits give low values 0.987 | S. cerevisiae deletion strains, locus YMR058W, strain fet3, hits give low values 0.996 | S. cerevisiae deletion strains, locus YMR078C, strain ctf18, hits give low values 0.956 | S. cerevisiae deletion strains, locus YMR125W, strain sto1, hits give low values 0.996 | S. cerevisiae deletion strains, locus YMR129W, hits give low values 1.01 | S. cerevisiae deletion strains, locus YMR205C, strain PFK2, hits give low values 0.977 | S. cerevisiae deletion strains, locus YMR223W, strain ubp8, hits give low values 1 | S. cerevisiae deletion strains, locus YMR231W, strain pep5, hits give low values 0.994 | S. cerevisiae deletion strains, locus YMR263W, strain SAP30, hits give low values 0.982 | S. cerevisiae deletion strains, locus YMR307W, strain GAS1, hits give low values 1.23 | S. cerevisiae deletion strains, locus YNL067W, strain RPL9B, hits give low values 0.986 | S. cerevisiae deletion strains, locus YNL071W, strain lat1, hits give low values 1.01 | S. cerevisiae deletion strains, locus YNL153C, strain GIM3, hits give low values 0.971 | S. cerevisiae deletion strains, locus YNL183C, strain NPR1, hits give low values 0.965 | S. cerevisiae deletion strains, locus YNL209W, strain ssb2, hits give low values 1.01 | S. cerevisiae deletion strains, locus YNL233W, strain BNI4, hits give low values 0.984 | S. cerevisiae deletion strains, locus YNL248C, strain rpa49, hits give low values 1.01 | S. cerevisiae deletion strains, locus YNL250W, strain rad50, hits give low values 0.941 | S. cerevisiae deletion strains, locus YNL271C, strain bni1, hits give low values 0.985 | S. cerevisiae deletion strains, locus YNL298W, strain CLA4, hits give low values 0.984 | S. cerevisiae deletion strains, locus YNL307C, strain MCK1, hits give low values 0.976 | S. cerevisiae deletion strains, locus YNL322C, strain KRE1 (second series), hits give low values 1 | S. cerevisiae deletion strains, locus YNR049C, strain mso1, hits give low values 1.01 | S. cerevisiae deletion strains, locus YNR052C, strain pop2, hits give low values 0.997 | S. cerevisiae deletion strains, locus YOL012C, strain htz1 0.866 | S. cerevisiae deletion strains, locus YOL147C, strain pex11, hits give low values 0.988 | S. cerevisiae deletion strains, locus YOR001W, strain rrp6, hits give low values 0.996 | S. cerevisiae deletion strains, locus YOR061W, strain CKA2, hits give low values 1.01 | S. cerevisiae deletion strains, locus YOR069W, strain VPS5, hits give low values 0.998 | S. cerevisiae deletion strains, locus YOR070C, strain gyp1, hits give low values 1.01 | S. cerevisiae deletion strains, locus YOR080W, strain dia2, hits give low values 0.986 | S. cerevisiae deletion strains, locus YOR083W, strain WHI5, hits give low values 1 | S. cerevisiae deletion strains, locus YOR106W, strain vam3, hits give low values 1 | S. cerevisiae deletion strains, locus YOR136W, strain idh2, hits give low values 0.974 | S. cerevisiae deletion strains, locus YOR144C, strain elg1, hits give low values 0.99 | S. cerevisiae deletion strains, locus YOR184W, strain ser1, hits give low values 0.995 | S. cerevisiae deletion strains, locus YOR231W, strain MKK1, hits give low values 1.03 | S. cerevisiae deletion strains, locus YOR265W, strain rbl2, hits give low values 0.994 | S. cerevisiae deletion strains, locus YOR270C, strain vph1, hits give low values 1 | S. cerevisiae deletion strains, locus YOR290C, strain snf2, hits give low values 1.03 | S. cerevisiae deletion strains, locus YOR316C, strain cot1, hits give low values 0.988 | S. cerevisiae deletion strains, locus YPL051W, strain arl3, hits give low values 1 | S. cerevisiae deletion strains, locus YPL055C, strain LGE1, hits give low values 0.991 | S. cerevisiae deletion strains, locus YPL078C, strain atp4, hits give low values 1 | S. cerevisiae deletion strains, locus YPL106C, strain sse1, hits give low values 0.983 | S. cerevisiae deletion strains, locus YPL240C, strain hsp82, hits give low values 1.02 | S. cerevisiae deletion strains, locus YPL241C, strain CIN2, hits give low values 1.01 | S. cerevisiae deletion strains, locus YPL256C, strain CLN2, hits give low values 1.02 | S. cerevisiae deletion strains, locus YPR119W, strain clb2, hits give low values 0.979 | S. cerevisiae deletion strains, locus YPR141C, strain kar3, hits give low values 0.984 | S. cerevisiae deletion strains, locus YPR163C, strain tif3, hits give low values 0.985 | S. cerevisiae deletion strains, locus YPR167C, strain met16, hits give low values 0.986 | S. cerevisiae deletion strains, strain wtn01, hits give low values 0.95 | S. cerevisiae strains, strain wild type, hits give low values 0.999
